# Results as given in PubChem BioAssay (NCATS).
# Several values for one entry are separate records, joined by “and”; a condition that tells them apart may be missing. Equal entries are not always repeated. Records with an inconclusive call do not appear. Values without a mark were called inactive. Activity calls are given as the source filed them. The call rests on the fitted dose curve; in most records, active means well fitted inhibition curve with a large enough effect; inconclusive means small, poorly fitted or top-dose-only effect; inactive means flat fitted curve, though single readings scatter.
# Test system: CRL-7250
# Test: Cytotoxic Profiling of Annotated Libraries Using Quantitative High-Throughput Screening (AID 1296008); further: nearly all actives have a fitted effect of over 60% in size
# Conditions: Five cell lines viability, CellTiter-Glo ATP luminescence, 48-72 h; max response: active compounds read low
# How it was run: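 Cytotoxicity was measured as CellTiter-Glo ATP luminescence, read after 10 min at room temperature. Compound treatment of the cells lasted 48 or 72 hr at 37 degrees Celsius in a qHTS format.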
# On the % scale 0 is the no-effect control and ±100 the full control effect; potency means the concentration at half of the fitted maximal effect.
Structure (SMILES),max response,outcome,Potency
CC1(C)CCC[C@@]2(C)[C@@H]1CC[C@@]1(C)OC(=O)C[C@H]21,1.92%,–,–
CC1(C)CCC(CN2CCN(c3ccc(C(=O)NS(=O)(=O)c4ccc(NCC5CCOCC5)c([N+](=O)[O-])c4)c(Oc4cnc5[nH]ccc5c4)c3)CC2)=C(c2ccc(Cl)cc2)C1,-2.21% and -9.69%,–,–
CC(C)C(=O)Oc1ccc(CO)cc1[C@H](CCN(C(C)C)C(C)C)c1ccccc1,-3.71% and 3.58%,–,–
O=C1NC(=O)C(=Cc2ccc(-c3ccc(F)cc3)o2)S1,-0.559%,–,–
COc1cc(O)c2c(c1)C(=O)c1cc(C)cc(O)c1C2=O,–,inactive,–
c1cc(-c2sc(-c3ccncc3)c(-c3ccncc3)c2-c2ccncc2)ccn1,-2.98%,–,–
COc1cc(Nc2ncc(F)c(Nc3ccc4c(n3)NC(=O)C(C)(C)O4)n2)cc(OC)c1OC,–,–,2310 nM (active)
NC1=N[C@@]2(c3cc(NC(=O)c4ccc(F)cn4)ccc3F)COC[C@@H]2CS1,–,inactive,–
CCOc1ccc(Nc2nc(-c3c(C)nc4ccccn34)cs2)cc1,–,–,146 nM (active)
COc1ncc(-c2ccc3nccc(-c4ccnnc4)c3c2)cc1NS(=O)(=O)c1ccc(F)cc1F,-92.9%,–,–
CO[C@@H](C(=O)N1Cc2[nH]nc(NC(=O)c3ccc(N4CCN(C)CC4)cc3)c2C1)c1ccccc1,–,–,5260 nM (active)
O=C(NCc1ccncc1)C12C[C@H]3C[C@@H](C1)CC(c1ccc(Cl)cc1)(C3)C2,-10.8%,–,–
